Laboratory results reported in PubChem BioAssay (Tox21).
Unmarked numbers belong to inactive results. Results filed as inconclusive are left out. Where a call stands in place of a potency, no number is given. Activity calls are given as the source filed them. Calls come from the whole dose curve; as a rule, active = well fitted curve in the direction sought with a large enough effect in the repeat runs; inconclusive = weak or mixed curves; inactive = no such curve, though single readings can be large; an effect the other way counts as inactive or inconclusive.

Tests used:
[1] = qHTS RealTime-Glo MT Cell Viability Assay in HepG2 cells - 24 hour (AID 1224867); note: nearly all actives have a fitted effect of over 50% in size
Method in brief: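 HepG2 cells were seeded at 600 cells/well together with NanoLuc luciferase and a cell-permeant prosubstrate, preincubated 5 h at 37 C/5% CO2, then pin-dosed with compounds in DMSO. Nonlytic luminescence from viable cells was read at each time point.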

[2] = qHTS RealTime-Glo MT Cell Viability Assay in HEK293 cells - 32 hour (AID 1224868); note: top concentration of the series differs between compounds; nearly all actives have a fitted effect of over 50% in size
Method in brief: (§1)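 HEK293 cells were seeded at 600 cells/well together with NanoLuc luciferase and cell-permeant prosubstrate, preincubated 5 h at 37 C/5% CO2, then given compound in DMSO by pintool. Luminescence from viable-cell prosubstrate reduction was read repeatedly over 40 h.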

[3] = A CellTox Green Cytotoxicity Assay to monitor cytotoxicity in HEK293 cells - 0 hour (AID 1224869); note: nearly all actives have a fitted effect of over 50% in size
Method in brief: (§2)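 Each value comes from one timepoint of a single continuous run in which HEK293 cells with CellTox Green were exposed to compound for up to 40 h at 37 C, dye fluorescence rising with cell death.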

[4] = qHTS RealTime-Glo MT Cell Viability Assay in HepG2 cells - 40 hour (AID 1224870); note: nearly all actives have a fitted effect of over 50% in size
Method in brief: (§3)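 HepG2 cells (600/well) mixed with RealTime-Glo MT reagent, settled 5 h at 37 C/5% CO2 before compound addition. Nonlytic NanoLuc luminescence from viable-cell prosubstrate reduction read repeatedly during 40 h treatment at 37 C.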

[5] = qHTS RealTime-Glo MT Cell Viability Assay in HEK293 cells - 16 hour (AID 1224872)
Method in brief: as §1

[6] = qHTS RealTime-Glo MT Cell Viability Assay in HepG2 cells - 8 hour (AID 1224873); note: nearly all actives have a fitted effect of over 55% in size
Method in brief: as §3

[7] = qHTS RealTime-Glo MT Cell Viability Assay in HEK293 cells - 40 hour (AID 1224874); conditions: RealTime-Glo luminescence; max response: stronger effect = lower value; note: nearly all actives have a fitted effect of over 50% in size
Method in brief: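 qHTS format; HEK293 cells with NanoLuc/prosubstrate reagent, 37 C/5% CO2 for 5 h pre-dosing; compounds 23 nL in DMSO; luminescence at each time point reflects viable cells.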

[8] = A CellTox Green Cytotoxicity Assay to monitor cytotoxicity in HEK293 cells - 24 hour (AID 1224875); note: nearly all actives have a fitted effect of over 45% in size; note: potency is the fitted concentration of half-maximal effect; for activity change: series mostly up to about 77 µM
Method in brief: as §2

[9] = A CellTox Green Cytotoxicity Assay to monitor cytotoxicity in HEK293 cells - 40 hour (AID 1224871); note: nearly all actives have a fitted effect of over 45% in size; note: potency is the fitted concentration of half-maximal effect
Method in brief: as §2

SMILES: COc1ccc(NS(=O)(=O)c2ccc(N)cc2)nn1
- outcome [1]: inactive
- Potency [2]: inactive
- Potency [3]: inactive
- outcome [4]: inactive
- Potency [5]: inactive
- outcome [6]: inactive
- max response [7]: 3.44%
- Potency [8]: inactive

SMILES: OC(CCN1CCCCC1)(c1ccccc1)c1ccccc1
- outcome [1]: inactive
- Potency [2]: inactive
- outcome [4]: inactive
- Potency [9]: inactive
- Potency [5]: inactive
- outcome [6]: inactive
- Potency [8]: inactive

SMILES: NCCc1ccn[nH]1
- outcome [1]: inactive
- Potency [2]: inactive
- Potency [3]: inactive
- outcome [4]: inactive
- outcome [6]: inactive
- Potency [8]: inactive

SMILES: CCCCCCCCCCCCC
- outcome [1]: inactive
- Potency [2]: inactive
- outcome [4]: inactive
- Potency [9]: inactive
- outcome [6]: inactive

SMILES: C[Si]1(C)N[Si](C)(C)N[Si](C)(C)N1
- outcome [1]: inactive
- Potency [2]: inactive
- outcome [4]: inactive
- Potency [9]: inactive
- Potency [5]: inactive
- outcome [6]: inactive
- max response [7]: 16.3%
- Potency [8]: inactive

SMILES: NS(=O)(=O)c1ccc(Cl)c(S(N)(=O)=O)c1
- outcome [1]: inactive
- Potency [2]: inactive
- outcome [4]: inactive
- Potency [9]: inactive
- Potency [5]: inactive
- outcome [6]: inactive
- max response [7]: 13.4%

SMILES: CC(CC(=O)O)CC(C)(C)C (configuration not stated)
- outcome [1]: inactive
- Potency [2]: inactive
- outcome [4]: inactive
- Potency [9]: inactive
- Potency [5]: inactive
- outcome [6]: inactive
- max response [7]: -0.126%
- Potency [8]: inactive

SMILES: C=C[C@@H](C)CCC=C(C)C
- outcome [1]: inactive
- Potency [2]: inactive
- outcome [4]: inactive
- Potency [9]: inactive
- Potency [5]: inactive
- outcome [6]: inactive
- max response [7]: 9.85%
- Potency [8]: inactive

SMILES: Cc1cc(O)c2c(c1)C(=O)c1cccc(O)c1C2=O
- outcome [1]: inactive
- Potency [2]: inactive
- Potency [3]: inactive
- outcome [4]: inactive
- Potency [5]: inactive
- outcome [6]: inactive
- max response [7]: 3.33%
- Potency [8]: inactive

SMILES: CCCCC(CC)COC(=O)c1ccccc1 (configuration not stated)
- outcome [1]: inactive
- Potency [2]: inactive
- Potency [3]: inactive
- outcome [4]: inactive
- Potency [5]: inactive
- outcome [6]: inactive
- max response [7]: 3.3%
- Potency [8]: inactive

SMILES: O=c1[nH]c(=O)c2[nH]c(=O)[nH]c2[nH]1
- activity change, negative = cytotoxicity [1]: 1.41% [at 6.97 µM]
- activity change, negative = cytotoxic [2]: 9.11% [at 6.97 µM]
- cytotoxicity [3]: -14.8% [at 6.97 µM]
- activity change, negative = cytotoxic [4]: 0.76% [at 6.97 µM]
- activity change, negative = cytotoxicity [5]: 9.21% [at 6.97 µM]
- viability change, negative = cytotoxic [6]: 1.36% [at 6.97 µM]
- activity change [8]: -9.62% [at 6.97 µM, stronger effect = higher value]

SMILES: c1ccccc1
- outcome [1]: inactive
- Potency [2]: inactive
- outcome [4]: inactive
- Potency [9]: inactive
- outcome [6]: inactive
- max response [7]: -3.11%
- Potency [8]: inactive

SMILES: O=C1CC[C@H](C(=O)N2CCCCC2)N1
- outcome [1]: inactive
- Potency [2]: inactive
- outcome [4]: inactive
- Potency [9]: inactive
- Potency [5]: inactive
- outcome [6]: inactive
- Potency [8]: inactive

SMILES: C=CCOc1cc(Cl)ccc1C(=O)NCCN(CC)CC
- outcome [1]: inactive
- Potency [2]: inactive
- Potency [3]: inactive
- outcome [4]: inactive
- outcome [6]: inactive
- max response [7]: -13.3%

SMILES: O=C(/C=C/c1ccccc1)NCCO
- outcome [1]: inactive
- Potency [2]: inactive
- outcome [4]: inactive
- Potency [9]: 7.56 µM (active)
- Potency [5]: inactive
- outcome [6]: inactive
- max response [7]: -3.72%
- Potency [8]: 6.01 µM (active)

SMILES: CC(C)c1ccccc1O
- outcome [1]: inactive
- Potency [2]: inactive
- outcome [4]: inactive
- Potency [9]: inactive
- Potency [5]: inactive
- outcome [6]: inactive
- max response [7]: 12.5%
- Potency [8]: inactive

SMILES: CCCCCC(=O)OCC
- outcome [1]: inactive
- Potency [2]: inactive
- Potency [3]: inactive
- outcome [4]: inactive
- Potency [5]: inactive
- outcome [6]: inactive
- max response [7]: 5.39%
- Potency [8]: inactive

SMILES: NS(=O)(=O)c1ccccc1OC(F)(F)F
- outcome [1]: inactive
- Potency [2]: inactive
- outcome [4]: inactive
- Potency [9]: inactive
- Potency [5]: inactive
- outcome [6]: inactive

SMILES: CC1=NN(c2ccc(S(=O)(=O)O)cc2)C(=O)C1N=Nc1ccccc1 (configuration not stated)
- outcome [1]: inactive
- Potency [3]: inactive
- outcome [4]: inactive
- Potency [9]: inactive
- outcome [6]: inactive
- Potency [8]: inactive

SMILES: Nc1c(NC/C=C\COc2cc(CN3CCCCC3)ccn2)c(=O)c1=O
- activity change, negative = cytotoxicity [1]: 1.59% [at 15.8 µM]
- activity change, negative = cytotoxic [2]: 2.38% [at 15.8 µM]
- activity change, negative = cytotoxic [4]: 1.19% [at 15.8 µM]
- activity change, negative = cytotoxicity [5]: 2.61% [at 15.8 µM]
- viability change, negative = cytotoxic [6]: 6.05% [at 15.8 µM]
- max response [7]: -0.39%
- activity change [8]: 3.31% [at 15.8 µM, stronger effect = higher value]

SMILES: CC(C)(C)c1ccc(C=O)cc1
- Potency [2]: inactive
- Potency [3]: inactive
- outcome [4]: inactive
- Potency [5]: inactive
- outcome [6]: inactive
- max response [7]: 0.97%
- Potency [8]: inactive

SMILES: CC(C)CCO
- Potency [2]: inactive
- Potency [3]: inactive
- outcome [4]: inactive
- Potency [9]: inactive
- max response [7]: 3.55%
- Potency [8]: inactive

SMILES: SCCSCCS
- Potency [2]: inactive
- Potency [3]: inactive
- outcome [4]: inactive
- Potency [9]: inactive
- outcome [6]: inactive
- max response [7]: -1.15%
- Potency [8]: inactive

SMILES: O=S1(=O)CCCC1
- Potency [2]: inactive
- Potency [3]: inactive
- outcome [4]: inactive
- Potency [9]: inactive
- Potency [5]: inactive
- outcome [6]: inactive
- max response [7]: 9.26%

SMILES: Cc1cccc(C(=O)O)c1[N+](=O)[O-]
- Potency [2]: inactive
- Potency [3]: inactive
- outcome [4]: inactive
- Potency [9]: inactive
- Potency [5]: inactive
- outcome [6]: inactive
- max response [7]: 0.185%
- Potency [8]: inactive

SMILES: COc1cc2c(Nc3ccc(Br)cc3F)ncnc2cc1OCC1CCN(C)CC1
- Potency [2]: inactive
- Potency [3]: inactive
- outcome [4]: inactive
- Potency [5]: inactive
- outcome [6]: inactive
- max response [7]: 6.99%
- Potency [8]: inactive

SMILES: CCCCOC(=O)C(C)OC(=O)CCC (configuration not stated)
- Potency [2]: inactive
- Potency [3]: inactive
- outcome [4]: inactive
- Potency [9]: inactive
- Potency [5]: inactive
- outcome [6]: inactive
- Potency [8]: inactive
